# This is a sample that favours compounds with a hit; in the whole collection about 3.3% have one here.
# Calb FLC – C. albicans growth inhibition with fluconazole, primary screen, CaCi-2 strain, Alamar Blue fluorescence; AID 1979, 2009; growth inhibition, % (concentration not given with the values); C. albicans CaCi-2 (fluconazole-resistant clinical isolate) + fluconazole, 48 h; 300,000 tested, 0.57% active;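 active means growth inhibition above about 58% in most replicates, limit read from the data, passing the limit was not always enough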;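 further: all wells also contain fluconazole at 8 µg/ml as a sub-toxic cotreatment; 0% = median of DMSO wells and 100% = median of geldanamycin control wells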
# H9c2 protect – cardioprotection against H2O2-induced cell death, primary screen, uHTS, H9c2 cells, ATPLite luminescence | protection from H2O2 cell death, % at 20 µM | 360,000 tested, 0.63% active | AID 588492, 2011 | H9c2 cardiomyocytes, H2O2 injury protection, 2 h;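 active means compounds giving at least 50% protection of heart cells from peroxide-induced death in the single-dose screen, raw or plate-pattern-corrected value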;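 further: 0% = DMSO wells with peroxide and 100% = DMSO wells without peroxide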
# PHOSPHO1 inh – PubChem AID 1565; Phosphoethanolamine/phosphocholine phosphatase (Homo sapiens), Q8TCT1; recombinant PHOSPHO1, absorbance phosphatase assay; inhibition, % at 13.3 µM; 290,000 tested, 1.1% active; in the data active means inhibition above about 60%
# Target sequence (Q8TCT1 whole entry, looked up): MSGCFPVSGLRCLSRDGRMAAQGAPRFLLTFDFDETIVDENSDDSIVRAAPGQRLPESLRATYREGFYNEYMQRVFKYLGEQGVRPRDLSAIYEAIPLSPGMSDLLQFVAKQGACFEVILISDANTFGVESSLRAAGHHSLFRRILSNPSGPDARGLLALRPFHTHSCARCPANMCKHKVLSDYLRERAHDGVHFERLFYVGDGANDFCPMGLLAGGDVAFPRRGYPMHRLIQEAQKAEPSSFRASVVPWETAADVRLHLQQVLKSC
# Efflux pump mplx – inhibitors of Candida efflux pumps in yeast, primary screen, S. cerevisiae, Nile Red, multiplex; 330,000 tested, 0.44% active; S. cerevisiae Candida pump triplex; inhibition, % at 10 µM;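 active means plate passing quality check with inhibition over a set limit, or well fluorescence over plate mean plus 4 SD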;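 further: Nile Red retained in pooled yeast measured as flow cytometry median fluorescence; 0% = buffer negative control and 100% = Enniatin B positive control; higher means more Nile Red kept so more efflux inhibition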
# Cl transport mod – KCC2 cotransporter modulators, thallium flux, primary screen, cell-based, HEK293 KCC2, FluoZin-2 fluorescence, MLSMR. Solute carrier family 12 member 5 (Homo sapiens), Q9H2X9. KCC2 cells, thallium flux FluoZin-2 fluorescence. B-score of Tl+ flux slope (higher = more flux/activation; lower = inhibition) at 10 µM. 190,000 tested, 2.2% active. AID 1456, 2008;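 active means thallium flux slope and its plate-corrected score both differing from the plate sample mean at a set confidence after two filtering rounds, in either direction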;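 further: slope of fluorescence scaled to starting intensity during 10 to 20 s after thallium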
# * = called active by the depositor; / = not tested or not shown.
SMILES,Calb FLC,H9c2 protect,PHOSPHO1 inh,Efflux pump mplx,Cl transport mod
O=C1C=C(c2ccc(F)c(Cl)c2)C[C@@H](c2ccc(F)cc2)C1,/,-6,/,0,/
Cn1cccc1Cc1nnc(SCC(=O)N2CCCCCC2)n1-c1ccc(F)cc1,4,18,3,0,-0.21
COc1ccc(/C=N\NC(=O)c2cc(O)c(O)c(O)c2)cc1COc1ccc(C(=O)OCC(C)C)cc1,66,53*,-7,1,/
COc1cc(OC)c(C2CC(=O)N3CN(C)CSC3=C2C#N)cc1OC (centres undefined),-5,0,48,0,/
CCCCC(=O)NC(c1ccc(OC)cc1)c1ccc2cccnc2c1O (centres undefined),/,40,/,/,/
O=C(NC1CCCCC1)C(c1ccc2ncccc2c1)N(Cc1ccc(F)cc1)C(=O)c1ccc2c(c1)OCCO2 (centres undefined),87*,10,32,0,-1.5
FC(F)(F)c1cccc(NC(=S)NCc2ccccn2)c1,-8,-4,-5,0,0.95
CC(=O)c1cnc(Nc2cccc(Cl)c2Cl)s1,79*,-1,41,0,0.064
Cc1cccc(N(Cc2cc3ccc(C)cc3[nH]c2=O)C(=O)c2ccco2)c1,-3,-12,70*,0,0.053
O=C(CCc1nc2ccccc2c(=O)[nH]1)Nc1nnc(SCc2ccc(Cl)cc2)s1,/,-3,/,0,/
C/C(=N\NC(=O)c1cccc(N/N=C(\C)c2cc(O)ccc2O)c1)c1cc(O)ccc1O,103*,37,-116,0,0.9
CCN(c1ccccc1)S(=O)(=O)c1ccc(NC(=S)NC(=O)c2cccs2)cc1,1,-3,10,0,16*
Nc1ccn([C@@H]2O[C@H](C(=O)Nc3cc(C(F)(F)F)cc(C(F)(F)F)c3)[C@@H](O)[C@H]2O)c(=O)n1,/,1,/,/,/
CC(C(=O)NCCc1ccccc1)N1c2cccc3cccc(c23)S1(=O)=O (centres undefined),8,1,27,0,/
COc1cccc(NC(=O)CN(C)C(=O)CCCc2nc3ccccc3c(=O)[nH]2)c1,/,64*,/,0,/
Cc1sc2nc(CC(=O)NN)[nH]c(=O)c2c1C,-4,37,-6,0,/
CC(Oc1ccc(Br)cc1)C(=O)Nc1nc(-c2ccccn2)cs1 (centres undefined),-4,49*,33,0,/
O=C(COC(=O)CNC(=O)c1ccccc1F)NC1CC1,/,7,/,0,/
O=S(=O)(Nc1nc2ccccc2s1)c1ccc(Br)s1,89*,-12,39,0,-1.7
CCCOc1ccc2[nH]c(C(=O)N/N=C/c3cc(OC)c(OC)c(OC)c3)cc2c1,6,59*,39,0,/
CC(=O)NC1N=C(C)N(c2ccccc2)C1=O (centres undefined),-1,-7,100*,0,0.59
Cc1ccccc1OCC1CNC(=O)O1 (centres undefined),-23,2,-26,0,/
Cc1ccc(OCc2cc(C(=O)NCc3cnn(-c4cccc(F)c4)c3)no2)cn1,78*,-2,44,0,/
COc1ccc(-c2csc(NC(=O)c3ccccc3NS(=O)(=O)c3ccc(C)cc3)n2)cc1,6,-25,-20,0,-4
O=C1NC[C@H](c2ccccc2)OC(=O)[C@H](Cc2ccc(F)cc2)C/C=C\C[C@H]1CC(=O)N(CCO)Cc1ccccc1,/,94*,/,1,/
SMILES,Calb FLC,H9c2 protect,PHOSPHO1 inh,Efflux pump mplx,Cl transport mod
Cc1cc(-c2ccc(C(C)C)c(S(=O)(=O)NCCN3CCC(C)CC3)c2)on1,-25,-2,18,0,/
CC(=O)Nc1cccc(NC(=O)CSc2nnnn2-c2ccc3c(c2)OCO3)c1,/,/,10,/,/
Cc1ccc(-c2n[nH]c(=S)n2Cc2ccccc2)cc1,6,-4,100*,0,/
O=Nc1c(O)n(Cc2cccc(Cl)c2)c2ccccc12,84*,-11,33,0,0.82
CN(C)c1ccc(C(O)c2cc3ccccc3s2)cc1 (centres undefined),/,-7,/,/,/
COc1ccc(Nc2nc(-c3cccs3)cs2)c(OC)c1,19,0,80*,0,/
CCCc1cc(C(=O)NC2CCCN(Cc3ccccc3F)C2)no1 (centres undefined),-10,-2,24,0,/
CC1C/C(=N\NC(=S)NCc2ccccc2)CC(C)(C)C1 (centres undefined),-23,-11,76*,0,1.2
COc1ccc(/C=N\NC(=O)c2ccccc2OC)cc1COc1ccccc1C,11,17,26,0,/
O=C(Nc1nc(-c2ccccn2)cs1)c1ccc2c(c1)OCCO2,-18,-15,28,0,0.6
S=c1[nH]nc(-c2ccccc2)n1/N=C/C=C/c1ccco1,18,6,-14,0,3.8
CC1CCCC(NC(=S)NC(=O)c2ccccc2Br)C1C (centres undefined),7,-9,3,0,23*
COC(=O)c1cc2ccccn2c2c(C(=O)OC)c(C(=O)OC)cc1-2,5,79*,-9,0,0.23
O=C(NCc1ccco1)c1c2c(nc3ccccc13)CCC2,-15,13,72*,0,0.29
O=S(=O)(c1ccc2nc(-c3ccco3)c(-c3ccco3)nc2c1)N1CCOCC1,-7,7,65*,0,-0.047
COc1ccc(N(CC(=O)Nc2ccccc2C(N)=O)S(=O)(=O)c2ccc(C)c([N+](=O)[O-])c2)cc1,95*,15,54,0,0.12
CCn1c(-c2ccc(Cl)cc2)n[nH]c1=S,2,-4,71*,0,1.4
COCc1n[nH]c(=S)n1-c1cccc2ccccc12,/,-6,74*,0,/
O=C(Nc1ccc(Cl)cc1)Nc1ccccc1C(=O)O,8,-22,-12,0,-0.88
Cc1cc(O)c(C=Nc2ccc(N3CCOCC3)cc2)c(C)c1Cl,-2,83*,41,0,/
CC1(C(=O)NS(=O)(=O)c2ccccc2C(F)(F)F)CCN1C(=O)CCc1ccccc1 (centres undefined),/,-1,/,/,/
COc1ccc(-c2n[nH]c(=S)n2/N=C/C=C/c2ccccc2OC)cc1,-10,-11,-4,0,0.92
O=C(C1CCN(S(=O)(=O)c2cccc3nsnc23)CC1)N1CCCc2ccccc21,-101,9,60*,0,-4
Cn1c(O)c(C=Nc2ccc(N3CCOCC3)cc2)c(=O)n(C)c1=S,-7,10,0,/,-1.2
O=C(NC(=S)Nc1ccc(O)cc1)c1cncc(Br)c1,1,2,/,0,/
C/C(=N\Nc1ccc(F)cc1F)c1ccc(N2CCOCC2)cc1,104*,-9,-33,0,1
CCn1c(CC(=O)Nc2cccc(Cl)c2Cl)nnc1SCCOc1ccc(OC)cc1,-2,-7,72*,0,-0.39
COC(=O)C1=C(C)Nc2sc(C(N)=O)c(N)c2C1c1ccncc1 (centres undefined),-2,4,-8,0,/
